About 75 (2%) of roughly 3,200 compounds showed an effect of 50% or more. Shown is part of a subset that was picked to be rich in strong results.
Test system: T1, S. aureus MSSA476
T1 construct: MSSA476
Set-up: species or system S. aureus MSSA476 (TSB) or V. cholerae SAD30 (LB); 384-well bacterial growth screen at 25 uM, OD600 relative to DMSO control
Conditions: relative growth, OD600, TSB; 25 µM; inhibitor

Compound	% of control remaining [%]
CC(C)C(=O)Nc1ccc(C(=O)CCl)cc1 [10-D04, N-[4-(2-chloroacetyl)phenyl]-2-methylpropanamide]	4.6875
CC1CSc2ccc(Cl)cc2N(C(=O)CCl)C1 (stereo not shown) [5-J05, 2-chloro-1-(7-chloro-3-methyl-2,3,4,5-tetrahydro-1,5-benzothiazepin-5-yl)ethan-1-one]	95.4463
COCCn1c(C)cc(C(=O)CCl)c1C [10-D13, 2-chloro-1-[1-(2-methoxyethyl)-2,5-dimethyl-1H-pyrrol-3-yl]ethan-1-one]	103.125
CN(c1ccc(C(=O)CCl)cc1)S(C)(=O)=O [10-F19, N-[4-(2-chloroacetyl)phenyl]-N-methylmethanesulfonamide]	-0.3125
N#CC(=Cc1cc2ccccc2o1)C(=O)NCc1ccco1 [9-O08, 3-(1-benzofuran-2-yl)-2-cyano-N-[(furan-2-yl)methyl]prop-2-enamide]	115.056
CC(Cl)C(=O)NC(c1ccc(F)cc1)c1cnn(C)c1 (stereo not shown) [7-C19, 2-chloro-N-[(4-fluorophenyl)(1-methyl-1H-pyrazol-4-yl)methyl]propanamide]	93.2496
Cc1ccccc1NC(=O)C(C#N)=Cc1ccc2c(c1)OCCO2 [8-J03, 2-cyano-3-(2,3-dihydro-1,4-benzodioxin-6-yl)-N-(2-methylphenyl)prop-2-enamide]	129.461
COc1ccc(-n2c(C)cc(C(=O)CCl)c2C)cc1 [10-I12, 2-chloro-1-[1-(4-methoxyphenyl)-2,5-dimethyl-1H-pyrrol-3-yl]ethan-1-one]	127.813
COCC(NC(=O)C(C)Cl)c1ccccn1 (stereo not shown) [6-B13, 2-chloro-N-[2-methoxy-1-(pyridin-2-yl)ethyl]propanamide]	95.6098
O=C(CCl)NC1CCS(=O)(=O)c2ccc(F)cc21 (stereo not drawn) [7-H06, 2-chloro-N-(6-fluoro-1,1-dioxo-3,4-dihydro-2H-1lambda6-benzothiopyran-4-yl)acetamide]	94.1915
CCOc1ccccc1NC(=O)C(C#N)=Cc1c(F)cccc1F [8-G21, 2-cyano-3-(2,6-difluorophenyl)-N-(2-ethoxyphenyl)prop-2-enamide]	69.3776
CC(NC(=O)C(C#N)=Cc1ccccc1F)c1ccccc1 (stereo not drawn) [8-P16, 2-cyano-3-(2-fluorophenyl)-N-(1-phenylethyl)prop-2-enamide]	79.0041
Cc1cccc(N(Cc2ccccc2)C(=O)CCl)c1 [6-O07, N-benzyl-2-chloro-N-(3-methylphenyl)acetamide]	98
CC(Cl)C(=O)NCCc1nnc2n1CCCCC2 (stereo not shown) [7-D09, 2-chloro-N-(2-{5H,6H,7H,8H,9H-[1,2,4]triazolo[4,3-a]azepin-3-yl}ethyl)propanamide]	92.3077
COc1cccc(N2C(=O)C=CC2=O)c1 [10-K03, 1-(3-methoxyphenyl)-2,5-dihydro-1H-pyrrole-2,5-dione]	124.375
Cc1ccc(C=C(C#N)C(=O)Nc2ccccc2C(=O)O)s1 [9-K08, 2-[2-cyano-3-(5-methylthiophen-2-yl)prop-2-enamido]benzoic acid]	38.0524
CC(Cl)C(=O)N(C)C1CCN(c2ccccn2)CC1 (stereo not shown) [6-J20, 2-chloro-N-methyl-N-[1-(pyridin-2-yl)piperidin-4-yl]propanamide]	95.6098
N#CC(=Cc1cccc(Cl)c1Cl)C(=O)NCCc1ccccc1 [8-J06, 2-cyano-3-(2,3-dichlorophenyl)-N-(2-phenylethyl)prop-2-enamide]	0.6639
O=C1C=CC(=O)N1c1ccc(F)cc1 [10-M10, 1-(4-fluorophenyl)-2,5-dihydro-1H-pyrrole-2,5-dione]	118.75
COc1ccc(-c2csc(NC(=O)CCl)n2)c(OC)c1 [4-F12, 2-chloro-N-[4-(2,4-dimethoxyphenyl)-1,3-thiazol-2-yl]acetamide]	83.4683
CC(Cl)C(=O)NC(C)c1ccns1 (stereo not shown) [6-P12, 2-chloro-N-[1-(1,2-thiazol-5-yl)ethyl]propanamide]	84.3415
O=C1C=CC(=O)N1c1cccc(O)c1 [10-O07, 1-(3-hydroxyphenyl)-2,5-dihydro-1H-pyrrole-2,5-dione]	125.313
O=C(CCl)N1N=C(c2cccs2)CC1c1ccc(F)cc1 (stereo not shown) [4-O20, 2-chloro-1-[5-(4-fluorophenyl)-3-(thiophen-2-yl)-4,5-dihydro-1H-pyrazol-1-yl]ethan-1-one]	137.589

Compound	% of control remaining [%]
Cc1cc(C(=O)CCl)c(C)n1-c1ccccn1 [10-C16, 2-chloro-1-[2,5-dimethyl-1-(pyridin-2-yl)-1H-pyrrol-3-yl]ethan-1-one]	117.5
O=C(CCl)Cc1cc(Cl)cc(Cl)c1 [10-I15, 1-chloro-3-(3,5-dichlorophenyl)propan-2-one]	23.125
C=CC(=O)N1CCc2c(nnn2CCOC)C1 [1-N05, 1-[1-(2-methoxyethyl)-1H,4H,5H,6H,7H-[1,2,3]triazolo[4,5-c]pyridin-5-yl]prop-2-en-1-one]	84.7473
CC(=O)c1ccc(NC(=O)CCl)cc1 [4-G07, N-(4-acetylphenyl)-2-chloroacetamide]	93.7589
C=CC(=O)NCc1nc2c(s1)CCCC2 [1-G18, N-[(4,5,6,7-tetrahydro-1,3-benzothiazol-2-yl)methyl]prop-2-enamide]	119.56
CC(Cl)C(=O)Nc1ccc(S(N)(=O)=O)cc1 (stereo not shown) [6-B06, 2-chloro-N-(4-sulfamoylphenyl)propanamide]	82.2927
O=C(CCl)c1cscn1 [10-L08, 2-chloro-1-(1,3-thiazol-4-yl)ethan-1-one]	27.8125
O=C(CCl)Nc1cccc(Oc2ccccc2)c1 [4-P19, 2-chloro-N-(3-phenoxyphenyl)acetamide]	90.7099
O=C(CCl)Cc1ccc(Cl)c(Cl)c1 [10-E15, 1-chloro-3-(3,4-dichlorophenyl)propan-2-one]	111.25
Cc1cc(C(=O)CCl)c(C)n1Cc1ccccc1 [10-M14, 1-(1-benzyl-2,5-dimethyl-1H-pyrrol-3-yl)-2-chloroethan-1-one]	143.438
O=C1C=CC(=O)N1CCc1ccccc1 [10-E20, 1-(2-phenylethyl)-2,5-dihydro-1H-pyrrole-2,5-dione]	58.4375
O=C(CCl)N[C@H](CO)Cc1ccccc1 [6-G20, 2-chloro-N-[(2S)-1-hydroxy-3-phenylpropan-2-yl]acetamide]	109.61
C=CC(=O)N1CCC(c2ncc(C(=O)O)o2)CC1 [2-G19, 2-[1-(prop-2-enoyl)piperidin-4-yl]-1,3-oxazole-5-carboxylic acid]	116.275
O=C1C=CC(=O)N1c1ccc(Oc2ccccc2)cc1 [10-F17, 1-(4-phenoxyphenyl)-2,5-dihydro-1H-pyrrole-2,5-dione]	36.875
C=CC(=O)NCCc1ccccc1OC [2-O03, N-[2-(2-methoxyphenyl)ethyl]prop-2-enamide]	95.7354
N#CC(C(=O)CCl)=C1Nc2ccccc2S1 [10-J04, 4-chloro-2-(2,3-dihydro-1,3-benzothiazol-2-ylidene)-3-oxobutanenitrile]	43.75
CC(Cl)C(=O)N1CCN(C(C)c2cccc(C#N)c2)CC1 (stereo not shown) [7-P22, 3-{1-[4-(2-chloropropanoyl)piperazin-1-yl]ethyl}benzonitrile]	115.542
N#CC(=Cc1ccccc1)C(=O)NC1CCCCCCC1 [8-G17, 2-cyano-N-cyclooctyl-3-phenylprop-2-enamide]	98.9212
C=CC(=O)N1CCC(C(=O)Nc2cccc(NC(=O)C(C)C)c2)CC1 [3-F05, N-[3-(2-methylpropanamido)phenyl]-1-(prop-2-enoyl)piperidine-4-carboxamide]	95.0805
O=C(CCl)NC(Cc1ccccc1)c1ccccc1F (stereo not shown) [7-N10, 2-chloro-N-[1-(2-fluorophenyl)-2-phenylethyl]acetamide]	83.5165
Cc1cc(C(=O)CCl)c(C)n1Cc1ccc(F)cc1 [10-N17, 2-chloro-1-{1-[(4-fluorophenyl)methyl]-2,5-dimethyl-1H-pyrrol-3-yl}ethan-1-one]	4.6875
N#CC(=Cc1c(Cl)cccc1Cl)C(=O)NCCc1ccccc1 [8-B14, 2-cyano-3-(2,6-dichlorophenyl)-N-(2-phenylethyl)prop-2-enamide]	39.834
O=CN1CCc2cc(C(=O)CCl)ccc21 [10-K20, 5-(2-chloroacetyl)-2,3-dihydro-1H-indole-1-carbaldehyde]	102.813

Source: article PMC11995724, “Antibiotic target discovery by integrated phenotypic and activity-based profiling of electrophilic fragments” (Cell chemical biology, 2025)
